In PubChem BioAssay (NCI):
“And” between values parts separate entries of the source, which are not always exact repeats. Identical values can stand only once. This is part of a sample that, as a whole, favours compounds with a hit. Of some 79,000 tested, about 15% had one in any assay. The source holds several records for some structures; these can differ, active in one and inactive in another. The source made the active and inactive calls. Cut-off read from the data, not from the text of the source: active = growth inhibition above about 70%; inactive = the rest. Where a SMILES comes first, the peptide text is derived from it.

assay: NCI Yeast Anticancer Drug Screen. Data for the sgs1 mgt1 strain (AID 161);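 note: 0% = growth of cultures given vehicle only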; conditions: S. cerevisiae sgs1 mgt1 strain, at 5.0 µM (retest, dose inferred, filed as 0.5), stronger effect = higher value
Outline: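 Read-out: growth inhibition vs vehicle controls. Cells: mutant yeast strain deficient in DNA damage repair.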

Row | Compound | growth inhibition
1 | Cc1cccc(Cc2ccccc2Cl)c1O | 1% (inactive)
2 | OC1CN(Cc2ccccc2)C[C@@H]1O (stereo partly specified) | 10% (inactive)
3 | BrC(c1cccc2ccccc12)c1cccc2ccccc12 | 1% (inactive)
4 | COc1nc(NC2OC(CO)C(O)C(O)C2O)c(Cl)c(=O)n1C (stereo unspecified) | 2% (inactive)
5 | O=S(=O)(CC(Cl)c1ccccc1)c1nc2ccccc2s1 (stereo unspecified) | 9% (inactive)
6 | CCCCCCCCCCCCOS(=O)(=O)O | -5% (inactive)
7 | O=C(NNc1ccnc2cc(Cl)ccc12)/C(=C/c1ccc2c(c1)OCO2)NC(=O)c1ccccc1 | -4% (inactive)
8 | O=C(CCN1CCN2c3ccccc3CCC2C1)c1ccc(F)cc1 (stereo unspecified) | 74% (active) and -2% (inactive)
9 | CC1C[C@]2(C)C(=O)Nc3ccccc3[C@@H]2Nc2ccccc21 (stereo partly specified) | 22% (inactive)
10 | Nc1nc(=S)c2ncn(C3OC(CO)C(O)C3O)c2[nH]1 (stereo unspecified) | 66% (inactive)
11 | O=C(O)c1c2ccccc2nc2[nH]c(=O)[nH]c(=O)c12 | -6% (inactive)
12 | N#Cc1c(/N=C/c2ccccc2Cl)sc2c1CCC2 | -1% (inactive)
13 | CCC1=C(C)/C(=C/c2[nH]c(C)c(CC)c2C)N=C1C | 0% (inactive) and -2% (inactive)
14 | O=C(O)c1ccccc1C(=O)O | 0% (inactive)
15 | Cc1cc(C)nc(NS(=O)(=O)c2ccc(Nc3c4ccccc4nc4c(C(=O)NCCCN(CCO)CCO)cccc34)cc2)n1 | -2% (inactive)
16 | CCCCCCCCCCCCCCCCCCOCC(COP(=O)([O-])OCC[N+](C)(C)C)OC (stereo unspecified) | -13% (inactive)
17 | S=c1nc[nH]c2[nH]ccc12 | 0% (inactive)
18 | C=C[C@]1(C)C=C2C(O)CC3C(C)(C)CCC[C@]3(CO)C2CC1 (stereo partly specified) | 17% (inactive)
19 | c1ccc(-c2cnc(-c3ccc(-c4ncc(-c5ccccc5)o4)cc3)o2)cc1 | -23% (inactive)

Row | Compound | growth inhibition
20 | Nc1ccc2c(ccc3ccc4ccccc4c32)c1 | -8% (inactive)
21 | O/N=C(\CC(O)(C(F)(F)F)C(F)(F)F)c1cccc(Cl)c1 | 10% (inactive)
22 | CC(=O)OC1CCC2(C)C(CCC3C4CCC(OC(C)=O)C4(C)CCC32)O1 (stereo unspecified) | -23% (inactive)
23 | Cc1[nH]c2ccccc2c1C1Cc2ccccc2N1 (stereo unspecified) | 16% (inactive) and 25% (inactive)
24 | COc1ccc(C2c3cc4c(cc3OC(NNC(N)=O)C2C)OCO4)cc1 (stereo unspecified) | -38% (inactive)
25 | Oc1ccc(C(O)(c2ccccc2)c2ccccc2)cc1 | -30% (inactive) and 35% (inactive)
26 | COc1ccc(CC(=O)c2ccc(O)cc2O)cc1 | -22% (inactive)
27 | COC(=O)C#CC(=O)OC | -15% (inactive)
28 | O=C1OC2=C(c3ccccc3)CCCC2C1=O (stereo unspecified) | 1% (inactive)
29 | CC(C)C(NC(=O)C(N)CCC(=O)O)C(=O)O (stereo not drawn) (H-Glu-Val-OH; configuration not given here) | 0% (inactive)
30 | CC1(C)CC(=O)C2=C(C1)OC1=C(CC(C)(C)CC1=O)C2c1ccccc1Cl (stereo unspecified) | 8% (inactive)
31 | O=C(CC(=O)CC(O)(c1ccccc1)c1ccccc1)CC(=O)c1ccccc1 | 0% (inactive)
32 | O=Nc1ccc(C=C2C(=O)C=CC2=O)cc1 | 94% (active)
33 | C[N+]1(Cc2ccc(Cl)c(Cl)c2)CCCC1C1CCCN(Cc2ccc(Cl)c(Cl)c2)C1 (stereo unspecified) | 3% (inactive)
34 | C[C@H]1CC[C@H]([C@@H](C)[C@H]2[C@@H](O)C[C@H]3[C@@H]4CC[C@H]5C[C@@H](O)CC[C@]5(C)[C@H]4CC[C@]23C)NC1 | 23% (inactive) and 4% (inactive)
35 | CCOP(=O)(OCC)C(C)(CC)NC(=O)C(C(F)(F)F)C(F)(F)F (stereo unspecified) | 16% (inactive)
36 | [N-]=[N+]=NC(=O)Nc1cccc(C(F)(F)F)c1 | 2% (inactive)
37 | NC(C/[N+]([O-])=N/O)C(=O)O (stereo unspecified) | 46% (inactive)
38 | NC(=O)N/N=C/c1ccc([N+](=O)[O-])o1 | 4% (inactive)

same assay, conditions: S. cerevisiae sgs1 mgt1 strain, at 50.0 µM (retest, dose inferred, filed as 5.0), stronger effect = higher value

Row | Compound | growth inhibition
39 | Cc1cccc(Cc2ccccc2Cl)c1O | 80% (active)
40 | OC1CN(Cc2ccccc2)C[C@@H]1O (stereo partly specified) | 99% (active)
41 | BrC(c1cccc2ccccc12)c1cccc2ccccc12 | 96% (active)
42 | COc1nc(NC2OC(CO)C(O)C(O)C2O)c(Cl)c(=O)n1C (stereo unspecified) | -2% (inactive)
43 | O=S(=O)(CC(Cl)c1ccccc1)c1nc2ccccc2s1 (stereo unspecified) | 9% (inactive)
44 | CCCCCCCCCCCCOS(=O)(=O)O | 28% (inactive)
45 | O=C(NNc1ccnc2cc(Cl)ccc12)/C(=C/c1ccc2c(c1)OCO2)NC(=O)c1ccccc1 | 47% (inactive)
46 | O=C(CCN1CCN2c3ccccc3CCC2C1)c1ccc(F)cc1 (stereo unspecified) | 96% (active) and 100% (active)
47 | CC1C[C@]2(C)C(=O)Nc3ccccc3[C@@H]2Nc2ccccc21 (stereo partly specified) | 14% (inactive)
48 | Nc1nc(=S)c2ncn(C3OC(CO)C(O)C3O)c2[nH]1 (stereo unspecified) | 26% (inactive)
49 | O=C(O)c1c2ccccc2nc2[nH]c(=O)[nH]c(=O)c12 | -3% (inactive)
50 | N#Cc1c(/N=C/c2ccccc2Cl)sc2c1CCC2 | 10% (inactive)
51 | CCC1=C(C)/C(=C/c2[nH]c(C)c(CC)c2C)N=C1C | 51% (inactive) and 32% (inactive)
52 | O=C(O)c1ccccc1C(=O)O | 7% (inactive)
53 | Cc1cc(C)nc(NS(=O)(=O)c2ccc(Nc3c4ccccc4nc4c(C(=O)NCCCN(CCO)CCO)cccc34)cc2)n1 | -5% (inactive)
54 | CCCCCCCCCCCCCCCCCCOCC(COP(=O)([O-])OCC[N+](C)(C)C)OC (stereo unspecified) | -14% (inactive)
55 | S=c1nc[nH]c2[nH]ccc12 | -2% (inactive)
56 | C=C[C@]1(C)C=C2C(O)CC3C(C)(C)CCC[C@]3(CO)C2CC1 (stereo partly specified) | 97% (active)
57 | c1ccc(-c2cnc(-c3ccc(-c4ncc(-c5ccccc5)o4)cc3)o2)cc1 | -11% (inactive)

Row | Compound | growth inhibition
58 | Nc1ccc2c(ccc3ccc4ccccc4c32)c1 | 98% (active)
59 | O/N=C(\CC(O)(C(F)(F)F)C(F)(F)F)c1cccc(Cl)c1 | 97% (active)
60 | CC(=O)OC1CCC2(C)C(CCC3C4CCC(OC(C)=O)C4(C)CCC32)O1 (stereo unspecified) | 70% (active)
61 | Cc1[nH]c2ccccc2c1C1Cc2ccccc2N1 (stereo unspecified) | 14% (inactive) and 79% (active)
62 | COc1ccc(C2c3cc4c(cc3OC(NNC(N)=O)C2C)OCO4)cc1 (stereo unspecified) | 96% (active)
63 | Oc1ccc(C(O)(c2ccccc2)c2ccccc2)cc1 | 30% (inactive) and 89% (active)
64 | COc1ccc(CC(=O)c2ccc(O)cc2O)cc1 | 73% (active)
65 | COC(=O)C#CC(=O)OC | 84% (active)
66 | O=C1OC2=C(c3ccccc3)CCCC2C1=O (stereo unspecified) | 69% (inactive)
67 | CC(C)C(NC(=O)C(N)CCC(=O)O)C(=O)O (stereo not drawn) (H-Glu-Val-OH; configuration not given here) | 1% (inactive)
68 | CC1(C)CC(=O)C2=C(C1)OC1=C(CC(C)(C)CC1=O)C2c1ccccc1Cl (stereo unspecified) | 10% (inactive)
69 | O=C(CC(=O)CC(O)(c1ccccc1)c1ccccc1)CC(=O)c1ccccc1 | 98% (active)
70 | O=Nc1ccc(C=C2C(=O)C=CC2=O)cc1 | 99% (active)
71 | C[N+]1(Cc2ccc(Cl)c(Cl)c2)CCCC1C1CCCN(Cc2ccc(Cl)c(Cl)c2)C1 (stereo unspecified) | 80% (active)
72 | C[C@H]1CC[C@H]([C@@H](C)[C@H]2[C@@H](O)C[C@H]3[C@@H]4CC[C@H]5C[C@@H](O)CC[C@]5(C)[C@H]4CC[C@]23C)NC1 | 98% (active) and 94% (active)
73 | CCOP(=O)(OCC)C(C)(CC)NC(=O)C(C(F)(F)F)C(F)(F)F (stereo unspecified) | 13% (inactive)
74 | [N-]=[N+]=NC(=O)Nc1cccc(C(F)(F)F)c1 | 99% (active)
75 | NC(C/[N+]([O-])=N/O)C(=O)O (stereo unspecified) | 51% (inactive)
76 | NC(=O)N/N=C/c1ccc([N+](=O)[O-])o1 | 34% (inactive)
